A selection: hits, their analogues and other compounds. The true share with any hit is near 0.5%.
AddAB inh: less growth of phage-infected E. coli with AddAB; 330,000 tested, 0.29% active; E. coli expressing H. pylori AddAB, absorbance growth; inhibition, % at 11.9 µM; AID 435030; in the data active means inhibition above about 12%
E coli growth-1: blocks Escherichia coli growth | OD600, 23 h; hits give low values | AID 1053175 | 330,000 tested, 0.21% active | OD600 absorbance (test concentration not listed);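 active means OD600 absorbance below the run mean of sample wells minus 3.6 SD, in any replicate, cut at about 0.56 in these data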
Tat transport: blocks Tat-dependent protein export in E. coli | 340,000 tested, 0.036% active | AID 488895 | inhibition, % at 10 µM | E. coli MC4100 TorA-mCherry Tat export, fluorescence;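 active means mean replicate inhibition at least 50% and at least half of replicates individually reaching 50%; inconclusive means only one of the two criteria met; inactive means neither criterion met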;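 further: exported cargo escapes ClpAP degradation while cytoplasmic cargo is degraded and loses fluorescence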
phage Ecoli inh: E. coli growth loss with phage present; growth absorbance; inhibition, % at 11.9 µM; 360,000 tested, 0.26% active; AID 651602; in the data active means inhibition above about 11%
E coli growth-2: counter-screen for AddAB inhibitors: E. coli growth inhibition; E. coli V3065 growth, OD600 absorbance, 18 h; inhibition, % at 11.9 µM; 330,000 tested, 0.27% active; AID 449728;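 active means inhibition above the campaign's mean inhibition across all tested compounds plus 3 SD, cut at about 9.9% in these data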;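 further: uninfected addAB+ strain grown without phage in ampicillin broth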
RecBCD conf: growth loss of phage-infected V66 E. coli, RecBCD confirmation screen; shares compounds with phage Ecoli inh; E. coli V66 + T4 2- phage, growth OD; inhibition, % at 11.9 µM; 890 tested, 45% active;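 active means mean inhibition over triplicates exceeding the hit threshold derived in the original primary screen, cut at about 11% in these data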
Ecoli viability: counter-screen for RecBCD inhibitors: inhibitors of bacterial viability. shares compounds with phage Ecoli inh. E. coli viability, absorbance (OD) growth. inhibition, % at 11.9 µM. 890 tested, 29% active. AID 651983; in the data active means inhibition above about 20%;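 further: E. coli strain V66 grown with compound alone and no phage infection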
AddAB counter: growth loss of phage-infected AddAB E. coli, RecBCD counter-screen; shares compounds with phage Ecoli inh; E. coli expressing H. pylori AddAB + T4 phage, OD growth; gene 2 mutant T4, recBCD-deleted host; inhibition, % at 11.9 µM; 890 tested, 45% active; AID 651984;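 active means mean inhibition above the solvent-only control wells' mean plus 3 SD, cut at about 22% in these data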;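 further: higher means less bacterial growth from phage killing when AddAB is blocked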
Of the large screens only hits and unclear results are named; the others gave an inactive call (follow-up assays come after a bar, where shown).

O=C(NNC(=O)c1cc2ccccc2cc1O)Nc1ccccc1F	phage Ecoli inh 10.9, E coli growth-2 9.9 | RecBCD conf inactive | Ecoli viability inactive | AddAB counter inactive
COc1cc(OC)cc(C(=O)NCCSc2c[nH]c3ccccc23)c1	none
COc1ccccc1CNC(=O)COC(=O)c1ccc(Cl)nc1	none
COc1cc(N(C)C)ccc1C=c1c2ccccc2n2c1cc(-c1ccccc1)[n+]2C	phage Ecoli inh 27.6 (no result: AddAB inh, E coli growth-1, E coli growth-2) | RecBCD conf 32.3 | Ecoli viability 36.1 | AddAB counter 97.2
CCCc1nc2c(=O)n(C)c(=O)nc-2n(C)n1	E coli growth-1 0.44, phage Ecoli inh 18 (no result: AddAB inh, E coli growth-2) | RecBCD conf 16 | Ecoli viability inactive | AddAB counter 36
COc1ccc(N(C)S(=O)(=O)c2ccc(Cl)c(C(=O)NNC(=O)c3ccccc3O)c2)cc1	phage Ecoli inh 12 (no result: AddAB inh, E coli growth-2) | RecBCD conf inactive | Ecoli viability inactive | AddAB counter inactive
O=C1C(=Cc2ccncc2)CCc2ccccc21	none (no result: AddAB inh, Tat transport, phage Ecoli inh, E coli growth-2)
Cc1nnc(SCC(=O)NNC(=O)C(C)C)[nH]c1=O	none
Cc1cc2ncn(N=Cc3ccc([N+](=O)[O-])o3)c2cc1C	none (no result: AddAB inh, Tat transport, phage Ecoli inh, E coli growth-2)
Cc1cc(NC(=O)Cn2c(C)nc3ccccc3c2=O)ccc1Br	AddAB inh 20, phage Ecoli inh 13, E coli growth-2 19 | RecBCD conf 12 | Ecoli viability inactive | AddAB counter inactive
Cc1ccc(/C=N/NC(=O)c2nnn(-c3nonc3N)c2CNc2ccccc2)cc1	none (no result: E coli growth-1)
Cc1ccc(C=NNC(=O)C2=NNC(c3ccccc3)(c3ccccc3)C2)c(O)c1	none (no result: AddAB inh, Tat transport, phage Ecoli inh, E coli growth-2)
Nc1nc(N)c2cc(Sc3cccc(C(F)(F)F)c3)ccc2n1	phage Ecoli inh 61.5 (no result: AddAB inh, E coli growth-1, Tat transport, E coli growth-2) | RecBCD conf 67.4 | Ecoli viability 57.7 | AddAB counter 85.8
Cc1ccc(CC(=O)Nc2ncc([N+](=O)[O-])s2)cc1	phage Ecoli inh 12.8 | RecBCD conf inactive | Ecoli viability inactive | AddAB counter inactive
CC(=O)NC(CC(=O)NC12CC3CC(CC(C3)C1)C2)c1ccccc1 (configuration not stated)	none
Cc1ccc(NC(=O)NNC(=O)c2cc3ccccc3cc2O)c(C)c1	phage Ecoli inh 11.7, E coli growth-2 10.4 | RecBCD conf inactive | Ecoli viability inactive | AddAB counter inactive
Oc1cccc2cc(Nc3ccccc3)cnc12	phage Ecoli inh 22.7 (no result: AddAB inh, E coli growth-1, Tat transport, E coli growth-2) | RecBCD conf 16.0 | Ecoli viability inactive | AddAB counter 25.1
O=[N+]([O-])c1ccc(C=NN2CCNC2=S)o1	phage Ecoli inh 101.4 (no result: AddAB inh, E coli growth-1, Tat transport, E coli growth-2) | RecBCD conf 100.6 | Ecoli viability 102.0 | AddAB counter 101.0
NCCC(=O)NCCc1cnc[nH]1	none
COC(=O)Cn1ccnc1[N+](=O)[O-]	phage Ecoli inh 15.6 (no result: AddAB inh, E coli growth-1, Tat transport, E coli growth-2) | RecBCD conf inactive | Ecoli viability inactive | AddAB counter 90.1
CC(C)C(CCNC1CCN(C)CC1)c1ccc(Cl)cc1 (configuration not stated)	none
O=C1c2ccccc2NC(c2ccc(-c3cccc(F)c3)o2)N1O (configuration not stated)	phage Ecoli inh 12 | RecBCD conf inactive | Ecoli viability inactive | AddAB counter inactive
FC(F)(F)c1cccc(Sc2nc(-c3ccccc3)nnc2C(F)(F)F)c1	none
FC(F)(F)c1cccc(NC(=S)NCC2COc3ccccc3O2)c1 (configuration not stated)	phage Ecoli inh 11.6 | RecBCD conf inactive | Ecoli viability inactive | AddAB counter inactive
CC(CCc1ccco1)NC(=O)Cn1ncc2c(=O)oc3ccccc3c21 (configuration not stated)	phage Ecoli inh 99 | RecBCD conf inactive | Ecoli viability inactive | AddAB counter inactive
CCOC(=O)OC(C)OC(=O)C1N2C(=O)C(NC(=O)C(N)c3ccccc3)C2SC1(C)C (configuration not stated)	none (no result: AddAB inh, Tat transport, phage Ecoli inh, E coli growth-2)
O=c1[nH]c(=O)n(C2OC(CO)C(O)C2O)cc1F (configuration not stated)	none (no result: AddAB inh, E coli growth-1, phage Ecoli inh, E coli growth-2)
CC(C)c1ccc(CNc2c([N+](=O)[O-])c(=O)oc3ccccc23)cc1	none
O=C1c2ccccc2NC(c2ccc(Cl)cc2Cl)N1O (configuration not stated)	Tat transport inconclusive, phage Ecoli inh 12 | RecBCD conf inactive | Ecoli viability inactive | AddAB counter inactive
COc1ccc(C)c2sc(=NC(=O)c3ccccc3)n(C)c12	phage Ecoli inh 100 | RecBCD conf inactive | Ecoli viability inactive | AddAB counter inactive
Nc1nc(F)nc2c1ncn2[C@@H]1O[C@H](CO)[C@@H](O)[C@@H]1O	phage Ecoli inh 75.2 (no result: E coli growth-1) | RecBCD conf 77.5 | Ecoli viability 78.8 | AddAB counter 77.7
O=C(O)c1ccc(CSCc2ccccc2F)o1	none
N=c1oc2cc(O)ccc2cc1C(=O)Nc1ccc(Cl)cc1	none
COc1ccc(C(=O)COc2ncnc3cc(Cl)ccc23)cc1	phage Ecoli inh 98 | RecBCD conf inactive | Ecoli viability inactive | AddAB counter inactive
COc1ccc(S(=O)(=O)N2CCCc3nc(-c4ccccc4)ccc32)cc1	none (no result: AddAB inh, E coli growth-1, Tat transport, E coli growth-2)
Nc1ccccc1C(=O)N1O[C@@H]2C=C[C@H]1C2	none
CC(=NNC(=S)N1CCC1)c1ccccn1	phage Ecoli inh 41 (no result: AddAB inh, E coli growth-1, E coli growth-2) | RecBCD conf 43 | Ecoli viability 52 | AddAB counter 41
O=S(=O)(Nc1ncccn1)c1ccc(NC(=S)Nc2ccccc2Cl)cc1	phage Ecoli inh 11.2 (no result: E coli growth-1) | RecBCD conf inactive | Ecoli viability inactive | AddAB counter inactive
O=C1/C(=C/c2cccnc2)Oc2cc(OS(=O)(=O)c3ccccc3)ccc21	Tat transport inconclusive (no result: phage Ecoli inh)
O=Nc1c(-c2cccc([N+](=O)[O-])c2)nc2ncccn12	phage Ecoli inh 16.0 (no result: E coli growth-1, Tat transport) | RecBCD conf 71.8 | Ecoli viability 77.0 | AddAB counter 99.8
Cc1cc2c(cc1S(=O)(=O)N1CCCC1)n(C)c(=O)c(=O)n2C	none
Cc1nnc(NS(=O)(=O)c2ccc(N)cc2)s1	phage Ecoli inh 12.1 | RecBCD conf inactive | Ecoli viability inactive | AddAB counter 26.6

Bioassay records as filed in PubChem BioAssay.
